E-sel TNF inh: TNF alpha driven E-selectin expression inhibition | HUVEC TNFa-induced E-selectin immunofluorescence, high content | inhibition, % at 2 µM | 0.71% of 120,000 active;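 active means inhibition above the batch mean plus 3 SD, and confirmed as a hit on visual image review, cut at about 43% in these data; inconclusive means passes the inhibition cutoff but fails visual image review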
HUVEC tox TNFa: HUVEC cytotoxicity counter-screen, TNF alpha stimulated; HUVEC TNFalpha-stimulated, Hoechst cell count, imaging; cell count reduction, % at 2 µM; 0.17% of 93,000 active;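 active means cell count reduction exceeding the screen mean by over 5 SD, scaled to untreated wells per plate, cut at about 78% in these data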;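 further: cells counted after 24 h of TNF alpha exposure following the 1 h pretreatment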
VCAM1 TNFa inh: reduces TNF alpha induced VCAM1 expression in HUVEC. HUVEC TNFa-induced VCAM-1 immunofluorescence, high-content imaging. inhibition, % at 2 µM. 0.48% of 95,000 active. AID 802;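 active means inhibition above the batch mean plus 3 SD, with images confirmed as a hit by eye, cut at about 37% in these data; inconclusive means inhibition above that limit but hit not confirmed in images; inactive means inhibition not above that limit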
cytoskel mod: modifiers of cytoskeleton assembly | HUVEC TNFa F-actin phalloidin imaging, high content | inhibition, % at 2 µM | 0.18% of 91,000 active | AID 836;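 active means inhibition above the batch mean plus 3 SD and confirmed as a hit by visual image inspection, cut at about 30% in these data, passing the limit was not always enough; inconclusive means above the inhibition threshold but rejected on visual inspection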
Of the large screens only hits and unclear results are named; the others gave an inactive call. In the library only some 1.2% were active in any assay of this set; here they are far more common.

Cn1cnnc1SC(C(=O)Nc1cccc(C(F)(F)F)c1)c1ccccc1 (stereo unspecified)	none
O=C1C(Cc2c[nH]c3ccccc23)NC(=S)N1C1CCCCC1 (stereo unspecified)	none (no result: HUVEC tox TNFa, VCAM1 TNFa inh, cytoskel mod)
Cc1nc2c(sc3nc4c(cc32)COC(C)(C)C4)c(=O)o1	E-sel TNF inh 81
COc1ccc(OC)c(-c2cc(C(=O)Nc3c(C)nn(Cc4ccccc4C)c3C)no2)c1	none (no result: E-sel TNF inh)
COc1ccc(-c2n[nH]c(C)c2-c2ccc(Cl)cc2)c(O)c1	none
CCOC(=O)/C=C/C(=O)OCC(=O)Nc1ccc(Cl)cc1Cl	none (no result: HUVEC tox TNFa, VCAM1 TNFa inh, cytoskel mod)
O=C(Nc1cccs1)Nc1c(F)c(F)c(F)c(F)c1F	E-sel TNF inh 69.5 (no result: HUVEC tox TNFa, VCAM1 TNFa inh, cytoskel mod)
COc1ccccc1-n1c(=O)[nH]c2c(C(N)=O)nc(C3CCCCC3)nc21	E-sel TNF inh 68
CCOc1cc(N2CCOCC2)c(OCC)cc1NS(=O)(=O)c1ccc(Cl)s1	E-sel TNF inh 89
COCCn1c(SCC(=O)N2CCCCC2)nc2ccccc2c1=O	E-sel TNF inh 96
C=CCn1c(SCc2c(C)noc2C)nc2cc(C(=O)O)ccc2c1=O	none (no result: HUVEC tox TNFa, VCAM1 TNFa inh, cytoskel mod)
Cc1ccc(/C=C/C(=O)C2C(=O)c3ccccc3C2=O)cc1	E-sel TNF inh 66
COc1ccc2oc(=O)c(/C(C)=N/Nc3ccccc3)cc2c1	none (no result: HUVEC tox TNFa, VCAM1 TNFa inh, cytoskel mod)
CN=C(Nc1cc(C)nn1CCC#N)c1ccccc1F	cytoskel mod 67
COCCN1C(=O)N(c2cccc(C)c2)C(=O)C1CC(=O)Nc1ccc(F)cc1 (stereo unspecified)	E-sel TNF inh 80
Nc1c(C(=O)NCc2ccc(Cl)cc2)sc2nc3c(c(C(F)(F)F)c12)CCC3	E-sel TNF inh 65
CC1Cc2cc(/C(O)=C3/C(=O)C(=O)N(CCCn4ccnc4)C3c3ccco3)ccc2O1 (stereo unspecified)	none
O=C1CC(N2CCN(Cc3ccc4c(c3)OCO4)CC2)C(=O)N1Cc1ccc(N2CCCC2=O)cc1 (stereo unspecified)	HUVEC tox TNFa 92, VCAM1 TNFa inh 80 (no result: E-sel TNF inh)
Oc1ccc(N=Nc2n[nH]c(-c3ccc(Cl)cc3)n2)cc1	cytoskel mod 51.5
CCNc1nc(N)nc(Oc2ccc(C(=O)OC)cc2)n1	none
CCOC(=O)c1ccccc1NC(=O)c1ccc(N(C)S(C)(=O)=O)cc1	E-sel TNF inh 70
CCOc1cc(/C=N\Nc2ccc([N+](=O)[O-])cc2)ccc1OCC(=O)Nc1ccc(C)c(C)c1	none
Cc1noc(C)c1S(=O)(=O)N1CCC2(CC1)OCCO2	HUVEC tox TNFa 95, VCAM1 TNFa inh 88
COc1ccc(S(=O)(=O)N2CCCC2C(=O)Nc2ccc(C)cc2)cc1 (stereo unspecified)	VCAM1 TNFa inh 97
CCOc1ccc2nc(C)cc(Nc3ccc4c(c3)OCCO4)c2c1	cytoskel mod 68
CCN(CC)c1ccc(-c2nn3c(-c4n[nH]c5c4CCC5)nnc3s2)cc1	VCAM1 TNFa inh 47.5
CCC(=O)Nc1cccc(NC(=O)c2cc3ccccc3o2)c1	HUVEC tox TNFa 87, VCAM1 TNFa inh 86 (no result: E-sel TNF inh)
CCCOc1ccc(/C(O)=C2/C(=O)C(=O)N(CCCn3ccnc3)C2c2ccco2)cc1 (stereo unspecified)	E-sel TNF inh 100
O=C(Cn1cc(C(F)(F)F)ccc1=O)N/N=C/c1cccc(Cl)c1	none (no result: HUVEC tox TNFa, VCAM1 TNFa inh, cytoskel mod)
Cc1ccc(-c2nnc3ccc(SCC(=O)Nc4cc(C)on4)nn23)cc1	cytoskel mod 66
CCOc1cccc(C(=O)Nc2nc(-c3ccc(S(=O)(=O)N4CCOCC4)cc3)cs2)c1	none
Cc1cc(C(=O)N/N=C/c2ccco2)n[nH]1	none (no result: HUVEC tox TNFa, VCAM1 TNFa inh, cytoskel mod)
Cc1nc2ccccc2n1CC(O)COCC1CC=CCC1 (stereo unspecified)	HUVEC tox TNFa 95.5
C=CC(=O)Nc1ccc(Br)cc1	VCAM1 TNFa inh 52
COCCn1c(C(C)C)nc2oc3ccccc3c(=O)c2c1=O	none (no result: E-sel TNF inh)
C=CCNC(=O)c1nn2cccnc2c1Cl	HUVEC tox TNFa 92, VCAM1 TNFa inh inconclusive, cytoskel mod inconclusive
O=C(CN1CCCCCCC1)Nc1cccc(Cl)c1Cl	none (no result: HUVEC tox TNFa, VCAM1 TNFa inh, cytoskel mod)
O=C(CCN1C(=O)C2C3C=CC(C3)C2C1=O)Nc1c(F)cccc1F (stereo unspecified)	HUVEC tox TNFa 94
CC(Sc1nnc(-c2cccs2)n1Cc1ccccc1)C(=O)NCc1ccc2c(c1)OCO2 (stereo unspecified)	E-sel TNF inh 80 (no result: cytoskel mod)
CCOC(=O)C1=C(C)NC(=S)NC1/C=C/c1ccccc1 (stereo unspecified)	none (no result: HUVEC tox TNFa, VCAM1 TNFa inh, cytoskel mod)
COC(=O)c1ccccc1Oc1ccc(NC(=O)CCCl)cc1	none (no result: HUVEC tox TNFa, VCAM1 TNFa inh, cytoskel mod)
CC(C)=C1SC(N2CCN(c3ccc(C)cc3)CC2)=NC1=O	E-sel TNF inh 63
COc1ccc(-c2cc(C)nc(SCc3cccc(C(=O)O)c3)n2)cc1	E-sel TNF inh 69 (no result: HUVEC tox TNFa, VCAM1 TNFa inh, cytoskel mod)
Cc1cccc(NC(=O)CSc2nc3ccc(NC(=O)CSc4nnnn4-c4ccccc4)cc3s2)c1C	VCAM1 TNFa inh 44
COC(=O)c1ccsc1NC(=O)C1=COCCO1	HUVEC tox TNFa 92 (no result: E-sel TNF inh)
Cc1ccc(S(=O)(=O)N2CCCCC2)cc1NC(=O)COC(=O)Cc1cccc(C(F)(F)F)c1	none (no result: HUVEC tox TNFa, VCAM1 TNFa inh, cytoskel mod)
COc1cccc(C(C(=O)NC(C)(C)C)N(C(=O)CCC(=O)Nc2cc(C)on2)C2CC2)c1OC (stereo unspecified)	E-sel TNF inh 67
CCOC(=O)c1nnc(-c2ccc(C)cc2)nc1Oc1ccccc1Cl	none
CCCOc1ccc(/C(O)=C2/C(=O)C(=O)N(CCOC)C2c2cccnc2)cc1 (stereo unspecified)	HUVEC tox TNFa 80, VCAM1 TNFa inh 87
COc1ccc(S(=O)(=O)N(C)CC(=O)NC2CCCCC2)cc1Cl	none
COC(=O)c1ccccc1NC(=O)Cn1c(-c2nonc2N)nc2ccccc21	VCAM1 TNFa inh 79
CCc1nc2oc3ccccc3c(=O)c2c(=O)n1CCOC	HUVEC tox TNFa 96.9, VCAM1 TNFa inh 87.0 (no result: E-sel TNF inh)
Cc1ccc(NC(=O)C2=C(c3ccccc3)S(=O)(=O)CCS2(=O)=O)cc1	E-sel TNF inh 78.7 (no result: HUVEC tox TNFa, VCAM1 TNFa inh, cytoskel mod)
CC1Cc2ccccc2N1CC(=O)NCc1ccccc1Cl (stereo unspecified)	none (no result: HUVEC tox TNFa, VCAM1 TNFa inh, cytoskel mod)
Cc1nc(Cl)c(C(=O)NC(C)(C)C)c(C)c1Cl	none (no result: HUVEC tox TNFa, VCAM1 TNFa inh, cytoskel mod)
COc1ccc(C2CC(O)(C(C)(C)O)NO2)cc1 (stereo unspecified)	E-sel TNF inh 47 (no result: cytoskel mod)
COc1cc(C2C3=C(Nc4ncnn42)c2ccccc2CC3)cc(OC)c1OC (stereo unspecified)	VCAM1 TNFa inh 88.1 (no result: E-sel TNF inh)
O=S(=O)(c1ccc(Cl)c(Cl)c1)c1snnc1-c1ccccc1	VCAM1 TNFa inh 96
COC(=O)c1ccc(NC(C)=O)cc1O	none (no result: HUVEC tox TNFa, VCAM1 TNFa inh, cytoskel mod)
CCOc1cc(C(=O)NCc2nnc(SCC(=O)OC)n2C)cc(OCC)c1OCC	E-sel TNF inh 71 (no result: HUVEC tox TNFa, VCAM1 TNFa inh, cytoskel mod)
N#Cc1cc([N+](=O)[O-])cnc1N(CCO)CCO	none (no result: HUVEC tox TNFa, VCAM1 TNFa inh, cytoskel mod)
CCOC(=O)C1=C(SCC)c2cc3c(n2C1=O)CCCC3	cytoskel mod 30
Cc1cc(C)c(S(=O)(=O)Nc2ccc3c4c(cccc24)CC3)c(C)c1	VCAM1 TNFa inh 88.6
COC(=O)c1cscc1NC(C)=O	cytoskel mod 30
O=S(=O)(c1cccs1)N1CCN(CC(O)COC2CCCc3ccccc32)CC1 (stereo unspecified)	none
Cc1noc(C)c1S(=O)(=O)N1CCN(C(c2ccccc2)c2ccc(Cl)cc2)CC1 (stereo unspecified)	HUVEC tox TNFa 86 (no result: E-sel TNF inh)
O=C1CC(N2CCOCC2)C(=O)N1Cc1ccc(N2CCCC2=O)cc1 (stereo unspecified)	none

Bioassay records deposited in PubChem BioAssay by Columbia University Molecular Screening Center.
